Compound activity deposited in PubChem BioAssay by The Scripps Research Institute Molecular Screening Center.
In the library only some 3.5% were active in any assay of this set; here they are far more common.
GPR151 ag = activators of human GPR151; Q8TDV0; PathHunter beta-arrestin GPR151 cells, luminescence; AID 1508602; 650,000 tested, 1% active; activation, % at 11.2 µM; in the data active means activation above about 4.9%;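 further: 0% = median of compound wells and 100% = cells with positive control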
Target sequence (Q8TDV0 whole entry, looked up): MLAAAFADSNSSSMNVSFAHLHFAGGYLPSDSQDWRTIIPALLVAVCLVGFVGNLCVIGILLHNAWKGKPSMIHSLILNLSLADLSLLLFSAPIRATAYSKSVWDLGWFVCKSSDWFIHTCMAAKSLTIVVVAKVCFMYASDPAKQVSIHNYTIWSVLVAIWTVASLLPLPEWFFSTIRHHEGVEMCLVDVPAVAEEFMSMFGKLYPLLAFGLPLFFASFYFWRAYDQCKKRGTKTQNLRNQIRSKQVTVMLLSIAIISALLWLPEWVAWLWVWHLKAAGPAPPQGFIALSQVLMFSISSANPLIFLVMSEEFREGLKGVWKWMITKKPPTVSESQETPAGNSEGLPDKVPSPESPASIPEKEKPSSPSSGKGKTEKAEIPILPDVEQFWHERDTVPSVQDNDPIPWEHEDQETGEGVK
TEAD-YAP block = TEAD-YAP interaction inhibition; HEK-TIYL cells, TEAD-Gal4/YAP UAS-luciferase luminescence; inhibition, % at 9.12 µM; 640,000 tested, 1.4% active; AID 1259422; in the data active means inhibition above about 32%;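 further: 0% = median of test compound wells and 100% = reference inhibitor wells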
FBW7 activator = activators of human E3 ligase FBW7; Q969H0; AlphaScreen FBW7–phospho-cyclin E peptide binding, activator screen; normalized activity (activation), % at 26.1 µM; 650,000 tested, 0.13% active; AID 1259310; in the data active means normalized activity above about 1.9%;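 further: purified mutant Fbw7 with reduced substrate affinity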
MITF primary = human MITF inhibition, primary screen | O75030 | AlphaScreen MITF homodimerization, bead proximity signal | inhibition, % at 2.6 µM | 650,000 tested, 0.91% active | AID 1259374; in the data active means inhibition above about 50%;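 further: 0% = vehicle wells with protein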
GPR151 confirm = human GPR151 activation, confirmation screen | shares compounds with GPR151 ag | GPR151 PathHunter beta-arrestin cells, luminescence, 90 min; % of EA-reagent control over plate median | activation, % at 11.2 µM | 6,700 tested, under 10 active | AID 1508609;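 active means mean percent activation across replicates above the confirmation screen cutoff of 4.91%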
GPR119 counter = counter-screen for GPR151 activators: effect on human GPR119; shares compounds with GPR151 ag; activation, % at 11.2 µM; 6,700 tested, 0.3% active; GPR119 PathHunter beta-arrestin cells, luminescence, 90 min; 0 = compound-well median, 100 = enzyme-acceptor control;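 active means mean percent activation in the counterscreen above 29.09%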;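 further: counterscreen on off-target GPR119 to flag nonselective hits from the GPR151 activator screen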
Starred values were filed as active, the others as inactive; x = not tested or not shown; ! = a repeat was not active.

SMILES | GPR151 ag | TEAD-YAP block | FBW7 activator | MITF primary | GPR151 confirm | GPR119 counter
Cc1cccc(C(=O)Nc2ccc(F)cc2F)c1[N+](=O)[O-] | 11* | -8 | 0 | 1 | 1 | 7
COc1cc(/C=C/C(=O)NCc2ccccn2)cc(OC)c1OC | -1 | -7 | 0 | -5 | x | x
CC(C)CCN1CCNC(=O)C1CC(=O)N(C)CCc1cnn(C)c1 (stereo not given) | 5.6* | -3 | 0 | 18 | 0 | 6
NCC(=O)N1CC(C(=O)Nc2nc3ccc(-c4cn[nH]c4)cc3s2)C(c2ccccc2)C1 (stereo not given) | -2 | 9 | 0 | -11 | x | x
FC(F)(F)c1cccc(CNc2cc(Nc3nccc4ccccc34)ncn2)c1 | 6.7* | -2 | 0 | 15 | 0 | -4
Cc1cc(C)cc(NC(=O)c2ccc(Cl)c(Cl)c2)c1 | 5.4* | -11 | 0 | -14 | 0 | -4
O=c1[nH]c(C2COc3ccccc3C2)nc2ccc(-c3ccncc3)cc12 (stereo not given) | 1 | -9 | 1 | 42 | x | x
O=C(Nc1cccc(C(F)(F)F)c1)/C(=C\c1cccnc1)NC(=O)c1ccsc1 | 0 | 0 | 0 | 6 | x | x
CN(C)c1nc2cc(F)ccc2cc1CN(Cc1ccco1)C(=O)c1cn2ccccc2n1 | 15* | 2 | 0 | 0 | 0 | 7
CC(NC(=O)CSc1nc2ccccc2c(=O)n1CCCO)c1ccccc1 (stereo not given) | 6.5* | 6 | 0 | 9 | 0 | -2
CC1=CC(C)(C)N2C(=O)C3(C(C#N)=C(N)OC4=C3C(=O)CC(C)(C)C4)c3c(C)c(C)cc1c32 (stereo not given) | 9.5* | -4 | 0 | 4 | 1 | 3
Cc1[nH]ncc1-c1ccc(OCCN2CCCC2)c(NC(=O)C2COc3ccc(F)cc3C2)c1 (stereo not given) | -1 | 4 | 0 | 10 | x | x
CC(C)Oc1ccc(/C=C/C(=O)Nc2ccc3nc4n(c(=O)c3c2)CCCC4)cc1 | 1 | 20 | 0 | 3 | x | x
Nc1ccc2c(c1)C(=O)N(c1ccc(O)cc1)C2=O | 0 | 4 | 0 | 3 | x | x
COCc1c(C(=O)N/N=C\c2ccccc2OC)nnn1-c1nonc1N | 5.1* | 1 | 0 | 12 | -1 | -6
Cc1noc(NS(=O)(=O)c2ccc(NC(=O)c3cccnc3Cl)cc2)c1C | 0 | -4 | 0 | 10 | x | x
COC(=O)c1cnc(Nc2cc(Cl)ccc2OC)c2ccccc12 | -1 | 1 | 0 | 15 | x | x
O=C1NC(N2CCOCC2)=N/C1=C/c1ccc2c(c1)OCO2 | 9.4* | -15 | 0 | 5 | 0 | 6
Cc1ccc(NS(=O)(=O)c2c(C)ccc3nsnc23)cc1 | 5.2* | 6 | 1 | 12 | -1 | -1
CCOc1ccccc1NC(=O)CCc1nnc2ccc(N3CCCC3)nn12 | 6.7* | 7 | 0 | 6 | 0 | 1
CCOc1ccc(C(=O)NCCCCCC(=O)O)cc1 | -1 | 20 | 0 | 12 | x | x
CCCCCCOc1ccc(-c2ncc(CCCCC)cn2)cc1 | 5.8* | 6 | 0 | 0 | 0 | -9
Cn1c(Nc2nc(NCc3nc4ccccc4[nH]3)c3ncn(-c4ccsc4)c3n2)nc2ccccc21 | 0 | 22 | 0 | 12 | x | x
CC(=O)Nc1ccccc1OC(F)F | 7.1* | -3 | 0 | 7 | 1 | 13
COc1cc2nc(-c3ccc(N(C)C)cc3)n(C)c2cc1OC | 0 | -71 | 0 | 3 | x | x
COc1ccc(/C=N/NS(=O)(=O)c2ccccc2)cc1CSc1ccccn1 | 0 | -6 | 0 | 10 | x | x
